# Test results taken from PubChem BioAssay (NCATS).
# Records with an inconclusive call do not appear. Active and inactive are the calls of the source. Calls come from the whole dose curve; as a rule, active = well fitted curve in the direction sought with a large enough effect; inconclusive = small, poorly fitted or top-dose-only effect, or another doubt; inactive = no such curve, though single readings can be large; an effect the other way counts as inactive or inconclusive.
# Columns and labels:
# [1] = Quantitative High-Throughput drug screen in 47 multiple myeloma cell lines against the NCATS MIPE library collection: H1112_PLB cell viability assay (AID 1918967; note: nearly all actives have a fitted effect of over 30% in size)
# Procedure, shortened: (§1)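 Steps: seed 500 cells per well; pin-transfer MIPE 4.0 library; incubate 48 h at 37C, 5% CO2, humidified; add CellTiter-Glo, 5 min room temperature; read luminescence.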
# [2] = Quantitative High-Throughput drug screen in 47 multiple myeloma cell lines against the NCATS MIPE library collection: Karpas25_ECACC cell viability assay (AID 1918968; note: nearly all actives have a fitted effect of over 35% in size)
# Procedure, shortened: as §1
# [3] = Quantitative High-Throughput drug screen in 47 multiple myeloma cell lines against the NCATS MIPE library collection: KMS12BM_JCRB cell viability assay (AID 1918971); note: nearly all actives have a fitted effect of over 35% in size
# Procedure, shortened: as §1
# [4] = Quantitative High-Throughput drug screen in 47 multiple myeloma cell lines against the NCATS MIPE library collection: KMS12PE_JCRB cell viability assay (AID 1918972); note: nearly all actives have a fitted effect of over 30% in size; for viability: series mostly up to about 46 µM
# Procedure, shortened: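 Luminescent ATP measurement with CellTiter-Glo gives viability, scaled between DMSO-only wells (100%) and media-only wells (0%). Cells, 500 per well, faced library compounds for 48 hours at 37C.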
# [5] = Quantitative High-Throughput drug screen in 47 multiple myeloma cell lines against the NCATS MIPE library collection: KMS26_JCRB cell viability assay (AID 1918975); note: nearly all actives have a fitted effect of over 45% in size
# Procedure, shortened: as §1
# [6] = Quantitative High-Throughput drug screen in 47 multiple myeloma cell lines against the NCATS MIPE library collection: MOLP8_DSMZ cell viability assay (AID 1918977); note: nearly all actives have a fitted effect of over 45% in size
# Procedure, shortened: (§2)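 qHTS format: cells plated (500/well), pin-dosed with MIPE 4.0 compounds, kept 48 h at 37 °C. Readout was CellTiter-Glo luminescence, median RLU.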
# [7] = Quantitative High-Throughput drug screen in 47 multiple myeloma cell lines against the NCATS MIPE library collection: NCIH929_DSMZ cell viability assay (AID 1918978); note: nearly all actives have a fitted effect of over 35% in size
# Procedure, shortened: as §2
# [8] = Quantitative High-Throughput drug screen in 47 multiple myeloma cell lines against the NCATS MIPE library collection: KMS27_JCRB cell viability assay (AID 1918970); note: nearly all actives have a fitted effect of over 30% in size
# Procedure, shortened: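 Each line is seeded at 500 cells per well and treated with library compounds for 48 hours under 37 °C, 5% CO2. CellTiter-Glo is then added for 5 min at room temperature before median relative luminescence is recorded.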
# [9] = Quantitative High-Throughput drug screen in 47 multiple myeloma cell lines against the NCATS MIPE library collection: MMM1_PLB cell viability assay (AID 1918976); note: nearly all actives have a fitted effect of over 35% in size
# Procedure, shortened: as §2
# [10] = Quantitative High-Throughput drug screen in 47 multiple myeloma cell lines against the NCATS MIPE library collection: KMS20_JCRB cell viability assay (AID 1918973); note: nearly all actives have a fitted effect of over 45% in size
# Procedure, shortened: as §1
# Potency is the fitted concentration of half-maximal effect.
Structure (SMILES),Potency [1],Potency [2],Potency [3],Potency [4],Potency [5],Potency [6],Potency [7],Potency [8],Potency [9],Potency [10]
O=C(O)CNC(=O)c1c(O)c2ccccc2n(Cc2ccccc2)c1=O,inactive,inactive,inactive,inactive,inactive,inactive,inactive,–,–,–
CCCCCC[C@H]1C(=O)O[C@H](C)[C@H](NC(=O)c2cccc(NC=O)c2O)C(=O)O[C@@H](C)[C@@H]1OC(=O)CC(C)C,0.132 µM (active),0.166 µM (active),6.62 µM (active),0.469 µM (active),0.132 µM (active),0.235 µM (active),0.332 µM (active),0.235 µM (active),0.148 µM (active),–
C[C@]12CC[C@@H]3[C@@H](CCC4=CC(=O)CC[C@@H]43)[C@@H]1CC[C@@H]2OC(=O)CCc1ccccc1,inactive,–,–,–,–,–,–,–,–,–
Cc1nc(-c2ccc(-c3ccc(C(=O)N4CCc5cc6c(cc54)C4(CCN(C)CC4)CO6)cc3)c(C)c2)no1,inactive,–,inactive,–,–,–,inactive,inactive,–,inactive
O=[N+]([O-])c1ncc[nH]1,inactive,–,16.6 µM (active),inactive,inactive,–,inactive,–,3.32 µM (active),inactive
O=C(Oc1ccc([N+](=O)[O-])cc1)N1CCC(C(O)(c2ccc3c(c2)OCO3)c2ccc3c(c2)OCO3)CC1,10.5 µM (active),–,inactive,–,inactive,inactive,–,inactive,–,–
CC(C)N(CCNC(=O)CN1CCCC1=O)C(C)C,inactive,–,11.8 µM (active),inactive,–,inactive,inactive,–,–,inactive
CN1[C@H]2CC(O)C[C@H]1[C@H]1O[C@H]12 (some centres undefined),16.6 µM (active),–,18.7 µM (active),inactive,16.6 µM (active),13.2 µM (active),2.64 µM (active),–,20.9 µM (active),11.8 µM (active)
CCOP(=O)(OCC)C(C)NC(=O)N(CCCl)N=O (centres undefined),inactive,–,–,inactive,–,–,inactive,inactive,–,–
CC(O)=C(C#N)C(=O)Nc1cc(Br)ccc1Br,0.935 µM (active),–,20.9 µM (active),5.9 µM (active),18.7 µM (active),–,inactive,–,16.6 µM (active),6.62 µM (active)
CN(C)[C@@H]1C(=O)C(C(N)=O)=C(O)[C@@]2(O)C(=O)C3=C(O)c4c(O)cccc4[C@@](C)(O)[C@H]3[C@H](O)[C@@H]12,inactive,–,–,inactive,inactive,11.8 µM (active),–,inactive,10.5 µM (active),–
C[C@]12Cc3cn[nH]c3C[C@@H]1CC[C@@H]1[C@H]2CC[C@@]2(C)[C@H]1CC[C@]2(C)O,inactive,–,16.6 µM (active),inactive,–,–,inactive,–,23.5 µM (active),inactive
COc1ccc2c(c[n+](C)c3c4cc5c(cc4ccc23)OCO5)c1OC,7.43 µM (active),–,3.72 µM (active),4.69 µM (active),3.72 µM (active),3.32 µM (active),7.43 µM (active),6.62 µM (active),6.62 µM (active),–
COc1ccc(N(C(=O)Oc2c(C)cccc2C)c2ccnc(Nc3ccc(N4CCN(C)CC4)cc3)n2)c(OC)c1,0.372 µM (active),–,1.48 µM (active),–,1.48 µM (active),3.72 µM (active),–,–,3.72 µM (active),–
CC(C)[C@]12O[C@@H]1[C@@H]1O[C@]13[C@]1(O[C@H]1C[C@@H]1C4=C(CC[C@@]13C)C(=O)OC4)[C@H]2O,inactive,–,inactive,inactive,inactive,inactive,inactive,inactive,inactive,inactive
CCOC(=O)c1c(C(C#N)=CN)c2ccc(Cl)c(Cl)c2n1C,inactive,–,–,inactive,–,–,–,inactive,–,–
COC[C@H]1OC(=O)c2coc3c2[C@@]1(C)C1=C(C3=O)[C@@H]2CC[C@H](O)[C@@]2(C)C[C@@H]1OC(C)=O,1.05 µM (active),–,3.32 µM (active),6.62 µM (active),3.32 µM (active),–,0.209 µM (active),–,1.05 µM (active),5.26 µM (active)
C=C[C@@H]1CN2CCC1C[C@H]2[C@H](O)c1ccnc2ccccc12 (some centres undefined),13.2 µM (active),–,23.5 µM (active),6.62 µM (active),inactive,–,14.8 µM (active),–,7.43 µM (active),–
COc1ccc(CC2NCCc3cc(OC)c(OC)cc32)cc1OC (centres undefined),inactive,–,inactive,inactive,inactive,inactive,–,–,–,–

Structure (SMILES),Potency [1],Potency [2],Potency [3],Potency [4],Potency [5],Potency [6],Potency [7],Potency [8],Potency [9],Potency [10]
CSCC[C@@H](NC(=O)[C@@H](Cc1ccccc1)NC(=O)CNC(=O)CNC(=O)[C@@H](N)Cc1ccc(O)cc1)C(=O)O,inactive,–,–,inactive,inactive,–,inactive,inactive,–,inactive
C[C@]12COC(=O)C[C@@H]1CC[C@@H]1[C@H]2CC[C@@]2(C)[C@H]1CC[C@]2(C)O,inactive,–,1.18 µM (active),inactive,inactive,–,inactive,–,–,inactive
CCN1CCN(C(=O)Cc2ccc(Nc3ncc(F)c(Nc4ccc(C(=O)Nc5ccccc5Cl)cc4)n3)cc2)CC1,6.62 µM (active),–,7.43 µM (active),1.05 µM (active),8.33 µM (active),7.43 µM (active),2.64 µM (active),–,–,1.18 µM (active)
O=c1[nH]c2ccc(Cl)cc2c(N[C@@H]2CN3CCC2CC3)c1-c1nc2ccccc2[nH]1,0.418 µM (active),–,1.66 µM (active),0.0833 µM (active),2.64 µM (active),0.743 µM (active),0.148 µM (active),0.187 µM (active),6.62 µM (active),0.166 µM (active)
COc1ccc(C(=O)c2c(C)n(CCN3CCOCC3)c3cc(I)ccc23)cc1,16.6 µM (active),–,23.5 µM (active),20.9 µM (active),–,–,–,13.2 µM (active),–,5.26 µM (active)
O=C1CCC[C@@H]2[C@H]3CCCN4CCC[C@@H](CN12)[C@@H]34,inactive,–,–,–,inactive,–,inactive,inactive,–,–
Cc1c(C(=O)c2cccc3ccccc23)c2cccc3c2n1[C@H](CN1CCOCC1)CO3,23.5 µM (active),–,18.7 µM (active),7.43 µM (active),23.5 µM (active),–,23.5 µM (active),–,23.5 µM (active),18.7 µM (active)
C[C@@]12OC(=O)[C@]1([C@@H](O)[C@@H]1C=CCCC1)NC(=O)[C@H]2CCCl,0.0235 µM (active),–,0.0235 µM (active),0.0187 µM (active),0.0105 µM (active),0.0053 µM (active),0.001 µM (active),0.0187 µM (active),0.132 µM (active),0.0296 µM (active)
C[C@H]1CCCC=CC2C[C@H](O)C[C@@H]2[C@H](O)C=CC(=O)O1 (some centres undefined),inactive,–,inactive,–,inactive,inactive,inactive,0.001 µM (active),–,inactive
O=c1[nH]c2ccccc2n1C1CCN(Cc2ccc(-c3[nH]c4cc5ncnc5cc4nc3-c3ccccc3)cc2)CC1,0.833 µM (active),–,20.9 µM (active),10.5 µM (active),23.5 µM (active),–,0.662 µM (active),18.7 µM (active),14.8 µM (active),2.35 µM (active)
CO[C@H]1CCC(O[C@H]2C[C@H]([C@]3(C)CC[C@]4(C[C@H](O)[C@@H](C)[C@@H]([C@@H](C)C=C(C)C(=O)[C@H](C)C[C@H](C)C(=O)O)O4)O3)O[C@]3(O[C@@H]([C@H]4O[C@@](O)(CO)[C@H](C)C[C@H]4C)C[C@H]3C)[C@H]2C)O[C@H]1C (some centres undefined),0.662 µM (active),–,0.0833 µM (active),–,0.372 µM (active),0.296 µM (active),0.833 µM (active),–,1.66 µM (active),0.235 µM (active)
COc1cccc2c1[C@]13CCN(CC4CC4)[C@H](C2)[C@]1(OC)CCC(=O)C3,inactive,–,inactive,inactive,inactive,inactive,inactive,–,–,–
Clc1ccccc1C(c1ccccc1)(c1ccccc1)n1cccn1,inactive,–,–,inactive,–,16.6 µM (active),inactive,inactive,–,inactive
C[C@@H]1O[C@@H](O[C@@H]2C=C3CC[C@@H]4[C@@H](CC[C@]5(C)[C@H](c6ccc(=O)oc6)CC[C@@]45O)[C@@]3(C)CC2)[C@H](O)[C@H](O)[C@H]1O,0.0418 µM (active),–,0.0187 µM (active),0.0074 µM (active),0.0418 µM (active),0.0296 µM (active),0.0469 µM (active),0.0083 µM (active),0.0264 µM (active),0.0187 µM (active)
CC[C@@]1(O)C(=O)OCc2c1cc1n(c2=O)Cc2cc3ccccc3nc2-1,0.059 µM (active),–,0.166 µM (active),0.132 µM (active),2.35 µM (active),0.132 µM (active),0.105 µM (active),0.0166 µM (active),0.935 µM (active),0.209 µM (active)
c1ccc(CCCN2CCN(CCOC(c3ccccc3)c3ccccc3)CC2)cc1,26.4 µM (active),–,20.9 µM (active),inactive,26.4 µM (active),20.9 µM (active),23.5 µM (active),–,18.7 µM (active),13.2 µM (active)
COCC1(CO)C(=O)C2CCN1CC2 (centres undefined),20.9 µM (active),–,7.43 µM (active),9.35 µM (active),0.662 µM (active),0.59 µM (active),0.833 µM (active),4.18 µM (active),5.26 µM (active),0.296 µM (active)
CCc1c(C(=O)C(N)=O)c2c(OCC(=O)O)cccc2n1Cc1ccccc1,inactive,–,inactive,inactive,inactive,–,inactive,–,–,inactive
Cc1c(C(=O)Nc2cccc(C(F)(F)F)c2)cc(-c2ccccc2)n1CCCN1CCOCC1,3.72 µM (active),–,13.2 µM (active),10.5 µM (active),11.8 µM (active),20.9 µM (active),–,–,20.9 µM (active),16.6 µM (active)
